# Measured values published in PubChem BioAssay (NCI).
# Compounds without any hit were thinned out: in the full panel of roughly 83,000, 20% have a hit.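 Percent growth is the endpoint: 0 to 100 indicates growth inhibition (40 means 60% inhibition), 0 means no net growth, and negative values indicate cell death.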 Values without a mark were called inactive. Calls of active or inactive are those of the source. Rule for the calls: active = growth percent below 10; inactive = the rest.
# Experiments:
# Test in all cases: NCI-60 one-dose screen, 48 h (100 = growth as untreated, 0 = no growth, -100 = all killed)
# Conditions in all cases: 10 µM unless noted
# [1] = tested on: HCT-15 colon
# [2] = tested on: HT29 colon
# [3] = tested on: SNB-75 CNS
# [4] = tested on: SNB-19 CNS
# [5] = tested on: U251 CNS
# [6] = tested on: PC-3 prostate
# [7] = tested on: SK-MEL-5 melanoma
# [8] = tested on: UACC-62 melanoma
# [9] = tested on: LOX IMVI melanoma
# [10] = tested on: SK-MEL-28 melanoma
# [11] = tested on: SK-MEL-2 melanoma
# [12] = tested on: EKVX NSCLC
# [13] = tested on: SN12C renal
# [14] = tested on: UO-31 renal
# [15] = tested on: TK-10 renal
# [16] = tested on: ACHN renal
# [17] = tested on: CAKI-1 renal
# [18] = tested on: A498 renal
# [19] = tested on: CCRF-CEM leukemia
# [20] = tested on: MOLT-4 leukemia
Structure (SMILES),growth [1],growth [2],growth [3],growth [4],growth [5],growth [6],growth [7],growth [8],growth [9],growth [10],growth [11],growth [12],growth [13],growth [14],growth [15],growth [16],growth [17],growth [18],growth [19],growth [20]
COC(=O)c1[nH]nc2c1C1(C(=O)N(C)c3ccccc31)C(C#N)=C(N)O2 (stereo not given),101%,104%,91.5%,101%,105%,91%,99.4%,96.1%,97%,105%,105%,99.3%,97.9%,79.7%,102%,97.9%,91.1%,90.2%,109%,112%
COc1cc2c(cc1OC)C(Sc1ccc(F)cc1)c1c(nc(N)c(C#N)c1N)O2 (stereo not given),-70.7% (active),5.15% (active),52.9%,-82.5% (active),-77.5% (active),-84% (active),-82.5% (active),-74.2% (active),-91.1% (active),-71.9% (active),-6.24% (active),-86.6% (active),-86.5% (active),-98.1% (active),-30.1% (active),-99.3% (active),-58.4% (active),-42.8% (active),-13.6% (active),0.279% (active)
C=CCn1c(-c2nc3ccc(C(=C(C#N)C#N)c4ccccc4)cc3[nH]2)cc2cc(Br)ccc21,30.4%,64.4%,89.3%,70.8%,51.9%,31.5%,55.9%,39.5%,36.4%,82.9%,96.7%,42.9%,69%,51.9%,94%,55.6%,48.8%,87.7%,50.5%,36.4%
CC1=CC(=O)C2=C(C)CC(OC(=O)CCc3ccccc3)[C@@H]3[C@H](OC(=O)[C@@H]3C)[C@@H]12 (stereo not given in full),81.7%,78.1%,95.8%,93.6%,102%,76.7%,82%,72.7%,95.9%,100%,103%,102%,95.3%,79.1%,102%,101%,86.1%,82.4%,88.7%,83.6%
NC(N)=Nc1ccc(Nc2cccc(Nc3ccc(Cl)c(C(F)(F)F)c3)c2)cn1,68.4%,29.8%,45.6%,4.1% (active),-43.2% (active),-24.9% (active),34.5%,24.5%,13.8%,40.3%,53.7%,43.1%,13.3%,82.3%,98%,78.1%,41.6%,58.8%,5.61% (active),12.8%
COc1ccc2c(c1)c(-c1cc(N)n3nc(-c4cn(C)c5ccc(OC)cc45)cc3n1)cn2C,29.8%,75.6%,98.2%,107%,-30.9% (active),88.7%,102%,100%,105%,113%,133%,107%,92.4%,93.3%,121%,103%,96.7%,88.8%,-8.54% (active),56.1%
C#CCOc1ccc(/C=N\Nc2nc(-c3ccc(C)cc3)cs2)cc1OC,86.1%,88.2%,114%,95.2%,89.3%,69.6%,71.6%,74.7%,93.7%,89.9%,96.1%,65.3%,89.2%,78.3%,166%,103%,115%,81.2%,90.4%,79.5%
CCN(CC)CCn1c2ccc(O)cc2c2sc3cc(OC)ccc3c(=O)c21,4.47% (active),-13.8% (active),40.7%,25.7%,16.1%,30.5%,76.7%,28.5%,-86% (active),2.25% (active),55.6%,43.5%,21.5%,26.8%,61.7%,12.4%,14.5%,73.3%,21.8%,5.44% (active)
O=C(c1ccc(Cl)cc1)C1[C@H](c2ccc(Cl)cc2)[C@@H](c2ccccc2)NC12C(=O)Nc1ccccc12 (stereo not given in full),35.1%,15.4%,51.1%,70.3%,45.8%,29.1%,75.1%,52.8%,42.4%,81.2%,72.5%,58.6%,16.6%,43.8%,78.8%,34.5%,37%,74.3%,53.9%,21.1%
O=S(=O)(NCCCNc1nccc(-c2[nH]c(-c3ccccc3)nc2-c2ccc(Cl)c(O)c2)n1)c1cccc2ccccc12,16.3%,38.6%,43.4%,37.8%,14.7%,26.2%,13.1%,17.4%,19.8%,29.8%,-4.81% (active),46.2%,24%,20.2%,49.7%,19.6%,39.5%,71.9%,20%,18.7%
CC(C)(C)c1ccc(-c2nnc(-c3nc4ccccc4nc3Cl)o2)cc1,81.9%,116%,96.4%,95.8%,98.2%,92.4%,98.1%,72.7%,90%,68.4%,63.8%,99.2%,86.2%,79.4%,107%,102%,89.2%,89.4%,103%,101%
N#Cc1cccc(CN2CCc3ncn(Cc4ccc(Cl)cc4)c(=O)c3C2)c1,13.5%,28.3%,33.2%,19.7%,23.1%,18.5%,3.19% (active),20.6%,35.3%,36.9%,28.6%,23.7%,15.9%,26%,38.1%,29.8%,10.7%,4.83% (active),35.9%,43.3%
COc1ccc([C@H]2c3[nH]c4ccccc4c3C[C@H]3C(=O)N(C4CCN(Cc5c(Cl)cccc5Cl)CC4)CC(=O)N23)c(OC)c1,92.4%,103%,99.3%,95.5%,95.8%,72.7%,95.7%,84.1%,98.6%,101%,103%,86.2%,91%,53.7%,110%,86.8%,73.4%,128%,94.6%,86.2%
Cc1ccc(NC(=S)NNC(=S)Nc2ccc(C)cc2)cc1,96.7%,105%,96.1%,98.5%,106%,101%,102%,98.6%,115%,105%,109%,94.5%,98.1%,89.9%,109%,105%,102%,84.1%,95.6%,97.5%
Cn1cc(-c2nc(N)nnc2-c2c[nH]c3ccc(Br)cc23)c2cc(Br)ccc21,29.8%,14.1%,55.8%,43.1%,27.9%,20.2%,42.9%,27.4%,44%,60.1%,26.8%,65.1%,44.7%,54.1%,98%,52%,40.3%,18.3%,11.8%,17.7%
